Paper PMC8384837, “Expanding the binding specificity for RNA recognition by a PUF domain”

Columns and labels:
Assay in all cases: yeast three-hybrid, YBZ-1, SC-Leu-His + 0.5 mM 3-AT, 4 days
Conditions in all cases: tags: N-Gal4 AD-HA kept; label: inside an RPR1-promoter hybrid RNA with tandem MS2 sites; ssRNA
PUM1 PUF domain R4-GMC = PUM1 PUF domain R4-GMC (Homo sapiens, UniProt Q14671 828-1176, N971G;H972M;Q975C)
In short: (§1)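 The interaction score is the log change in variant frequency from input to selection. Scores were computed in log2 with a pseudocount of 1 for absent variants, using Illumina sequencing of PCR-amplified repeat regions. The input came from four days on SC-Leu and the selection from four days on SC-Leu-His + 0.5 mM 3-AT. The cells were strain YBZ-1 (LexA–MS2 coat fusion, HIS3 reporter) co-expressing Pumilio-1 PUF domain libraries and matching RNA elements from a centromeric plasmid.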

PUM1 PUF domain R4-SPI = PUM1 PUF domain R4-SPI (Homo sapiens, UniProt Q14671 828-1176, N971S;H972P;Q975I)
In short: as §1

PUM1 PUF domain R4-GNG = PUM1 PUF domain R4-GNG (Homo sapiens, UniProt Q14671 828-1176, N971G;H972N;Q975G)
In short: as §1

PUM1 PUF domain R4-WAK = PUM1 PUF domain R4-WAK (Homo sapiens, UniProt Q14671 828-1176, N971W;H972A;Q975K)
In short: as §1

PUM1 PUF domain R5-WWW = PUM1 PUF domain R5-WWW (Homo sapiens, UniProt Q14671 828-1176, C1007W;R1008W;Q1011W)
In short: as §1

PUM1 PUF domain R5-KRC = PUM1 PUF domain R5-KRC (Homo sapiens, UniProt Q14671 828-1176, C1007K;Q1011C)
In short: as §1

PUM1 PUF domain R5-SVT = PUM1 PUF domain R5-SVT (Homo sapiens, UniProt Q14671 828-1176, C1007S;R1008V;Q1011T)
In short: as §1

PUM1 PUF domain R5-HRS = PUM1 PUF domain R5-HRS (Homo sapiens, UniProt Q14671 828-1176, C1007H;Q1011S)
In short: as §1

PUM1 PUF domain R3-KPS = PUM1 PUF domain R3-KPS (Homo sapiens, UniProt Q14671 828-1176, C935K;R936P;Q939S)
In short: as §1

PUM1 PUF domain R3-LRG = PUM1 PUF domain R3-LRG (Homo sapiens, UniProt Q14671 828-1176, C935L;Q939G)
In short: as §1

PUM1 PUF domain R7-RSS = PUM1 PUF domain R7-RSS (Homo sapiens, UniProt Q14671 828-1176, S1079R;N1080S;E1083S)
In short: as §1

PUM1 PUF domain R3-YRQ = PUM1 PUF domain R3-YRQ (Homo sapiens, UniProt Q14671 828-1176, C935Y)
In short: as §1

PUM1 PUF domain R3-FCL = PUM1 PUF domain R3-FCL (Homo sapiens, UniProt Q14671 828-1176, C935F;R936C;Q939L)
In short: as §1

PUM1 PUF domain R6-VYE = molecular target: T1, PUM1 PUF domain R6-VYE (Homo sapiens, UniProt Q14671 828-1176, N1043V;Q1047E)
T1 sequence: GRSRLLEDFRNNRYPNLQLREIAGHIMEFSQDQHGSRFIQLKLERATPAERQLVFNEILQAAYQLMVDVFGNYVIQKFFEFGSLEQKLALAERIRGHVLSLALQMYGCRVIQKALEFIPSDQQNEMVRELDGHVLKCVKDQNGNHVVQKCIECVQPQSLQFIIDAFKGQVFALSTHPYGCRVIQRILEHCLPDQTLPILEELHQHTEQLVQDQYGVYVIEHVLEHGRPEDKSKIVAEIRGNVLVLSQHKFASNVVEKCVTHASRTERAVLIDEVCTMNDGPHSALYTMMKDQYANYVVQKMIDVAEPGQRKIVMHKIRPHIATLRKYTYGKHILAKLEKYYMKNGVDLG
In short: as §1

Chain of PUM1 PUF domain R5-HRS (Q14671 828-1176 C1007H/Q1011S): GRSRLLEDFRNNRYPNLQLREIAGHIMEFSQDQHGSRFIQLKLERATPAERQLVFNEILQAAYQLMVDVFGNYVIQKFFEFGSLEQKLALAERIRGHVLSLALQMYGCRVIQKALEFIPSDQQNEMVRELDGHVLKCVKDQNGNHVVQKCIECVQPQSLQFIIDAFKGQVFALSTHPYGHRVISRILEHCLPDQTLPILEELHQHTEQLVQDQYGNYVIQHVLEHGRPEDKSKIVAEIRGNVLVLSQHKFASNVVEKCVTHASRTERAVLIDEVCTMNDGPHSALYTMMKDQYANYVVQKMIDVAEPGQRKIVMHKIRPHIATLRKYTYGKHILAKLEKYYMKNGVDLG
Chain of PUM1 PUF domain R4-GNG (Q14671 828-1176 N971G/H972N/Q975G): as the sequence (Q14671 828-1176 C1007H/Q1011S) above, with N144G, H145N, Q148G, H180C, S184Q counted along it
Chain of PUM1 PUF domain R5-KRC (Q14671 828-1176 C1007K/Q1011C): as the sequence (Q14671 828-1176 C1007H/Q1011S) above, with H180K, S184C counted along it

Q: “GGCUAGAACUAGUGGAUCCCCCGGCGCCCGGCGGCUCGAGCCCGGGUAAGUGUAUAUAGUCUGCAUGCCGCCGGGCGCCAUGCCUGCAGGUCGACUCUAGAAAACAUG” was tested. Which binding signal (PUM1 PUF domain R4-GMC) did it give?
A: 3.12 log2 enrichment (interaction score)

Q: And the binding signal (PUM1 PUF domain R4-SPI)?
A: 2.21 log2 enrichment (interaction score)

Q: What about the binding signal (PUM1 PUF domain R4-GNG) of the same sequence?
A: 3.28 log2 enrichment (interaction score)

Q: And the binding signal (PUM1 PUF domain R4-WAK)?
A: 2.71 log2 enrichment (interaction score)

Q: What does the source list for “GGCUAGAACUAGUGGAUCCCCCGGCGCCCGGCGGCUCGAGCCCGGGUAAGUGUGAAUAGUCUGCAUGCCGCCGGGCGCCAUGCCUGCAGGUCGACUCUAGAAAACAUG”?
A: binding signal (PUM1 PUF domain R5-WWW): 3.25 log2 enrichment (interaction score); binding signal (PUM1 PUF domain R5-KRC): 1.03 log2 enrichment (interaction score); binding signal (PUM1 PUF domain R5-SVT): 3.92 log2 enrichment (interaction score); binding signal (PUM1 PUF domain R5-HRS): 0.46 log2 enrichment (interaction score)

Q: What does the source list for “GGCUAGAACUAGUGGAUCCCCCGGCGCCCGGCGGCUCGAGCCCGGGUAAGUGUAAUUAGUCUGCAUGCCGCCGGGCGCCAUGCCUGCAGGUCGACUCUAGAAAACAUG”?
A: binding signal (PUM1 PUF domain R3-KPS): 3.86 log2 enrichment (interaction score); binding signal (PUM1 PUF domain R3-LRG): 0.54 log2 enrichment (interaction score)

Q: What does the source list for “GGCUAGAACUAGUGGAUCCCCCGGCGCCCGGCGGCUCGAGCCCGGGUAAGUGUACAUAGUCUGCAUGCCGCCGGGCGCCAUGCCUGCAGGUCGACUCUAGAAAACAUG”?
A: binding signal (PUM1 PUF domain R4-SPI): 0.54 log2 enrichment (interaction score); binding signal (PUM1 PUF domain R4-GNG): 2.39 log2 enrichment (interaction score)

Q: For “GGCUAGAACUAGUGGAUCCCCCGGCGCCCGGCGGCUCGAGCCCGGGUAAGUUUAAAUAGUCUGCAUGCCGCCGGGCGCCAUGCCUGCAGGUCGACUCUAGAAAACAUG”, which binding signal (PUM1 PUF domain R7-RSS) is on record?
A: 2.76 log2 enrichment (interaction score)

Q: What does the source list for “GGCUAGAACUAGUGGAUCCCCCGGCGCCCGGCGGCUCGAGCCCGGGUAAGUGUAAGUAGUCUGCAUGCCGCCGGGCGCCAUGCCUGCAGGUCGACUCUAGAAAACAUG”?
A: binding signal (PUM1 PUF domain R3-YRQ): 3.31 log2 enrichment (interaction score); binding signal (PUM1 PUF domain R3-FCL): 4.28 log2 enrichment (interaction score); binding signal (PUM1 PUF domain R3-LRG): 3.85 log2 enrichment (interaction score)

Q: For “GGCUAGAACUAGUGGAUCCCCCGGCGCCCGGCGGCUCGAGCCCGGGUAAGUGGAAAUAGUCUGCAUGCCGCCGGGCGCCAUGCCUGCAGGUCGACUCUAGAAAACAUG”, which binding signal (PUM1 PUF domain R6-VYE) is on record?
A: 2.43 log2 enrichment (interaction score)

Q: What does the source list for “GGCUAGAACUAGUGGAUCCCCCGGCGCCCGGCGGCUCGAGCCCGGGUAAGUGUCAAUAGUCUGCAUGCCGCCGGGCGCCAUGCCUGCAGGUCGACUCUAGAAAACAUG”?
A: binding signal (PUM1 PUF domain R5-KRC): 3.63 log2 enrichment (interaction score); binding signal (PUM1 PUF domain R5-HRS): 2.88 log2 enrichment (interaction score)
